PERK inhibitor = inhibitors of human PERK kinase; inhibition, % at 5.6 µM; CHO PERK-DD fusion, SEAP luminescence translation reporter; AID 1416; 220,000 tested, 0.17% active;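 active means inhibition above the mean inhibition of all tested compounds plus 3 SD, set separately per screening campaign, cut at about 2.9% in these data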;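 further: PERK kinase domain activated by AP20187 dimerizer at 100 nM; 0% = DMSO with dimerizer and 100% = rapamycin at 8.4 µM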
eIF4H FP inh = inhibitors of RNA binding by human eIF4H. 290,000 tested, 0.94% active. inhibition, % at 35 µM. AID 2012. Q15056. eIF4H fluorescence polarization binding assay;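 further: calls also rest on retests at 20 µM and on dose response follow-up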
PABP FP inh = blocks human PABP binding to poly(A) RNA | fluorescence polarization | inhibition, % at 35 µM | 290,000 tested, 1% active | P11940;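 further: calls also rest on retests at 20 µM and on dose response follow-up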
GRK2 aptamer HTS = inhibitors of human GRK2 displacing RNA aptamer; bead flow cytometry, FAM-aptamer displacement from GRK2; 330,000 tested, 0.59% active; inhibition of aptamer binding, % at 10 µM; P25098;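 active means inhibition of aptamer binding above 40%, roughly 3 SD of noise, on plates passing a quality check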;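 further: median bead fluorescence of bound FAM aptamer so fluorescent compounds give negative values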
PABP1 MLLE inh = inhibitors of microRNA-mediated deadenylation, human PABP1 MLLE binding; P11940; GST-MLLE / FITC-PAM2 fluorescence polarization; inhibition, % at 20 µM; 360,000 tested, 0.36% active; AID 588489; in the data active means inhibition above about 35%, passing the limit was not always enough;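 further: plate controls were DMSO wells with GST-MLLE for no effect and wells lacking GST-MLLE protein for full effect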
GRK2 CP1 = confirmation of human GRK2 inhibitors displacing RNA aptamer; shares compounds with GRK2 aptamer HTS; bead-bound GRK2, FAM-aptamer displacement, flow cytometry; aptamer displacement, % at 10 µM; 2,000 tested, 4% active; AID 504451;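 active means aptamer displacement above 40%, near three times the noise of non-fluorescent compounds, on plates passing quality checks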;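 further: negative values mostly reflect intrinsic compound fluorescence rather than true enhancement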
Aptamer quench SP = aptamer fluorescence quenching in GRK2 counter-screen | shares compounds with GRK2 aptamer HTS | Carboxyfluorescein RNA aptamer on beads, flow cytometry quenching; hits give low values | fluorescence response (% of DMSO), % at 10 µM | 2,000 tested, under 10 active | AID 504580;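 active means compounds that quench the bead-bound fluorescent RNA probe, cutting fluorescence to under half of the solvent control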;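 further: counterscreen run without GRK2 so only probe quenching by compound is measured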
GRK2 CP2 = human GRK2 inhibition confirmation, cherry pick 2 | AID 504782 | 360 tested, under 10 active | shares compounds with GRK2 aptamer HTS | bead-bound GRK2, FAM-aptamer displacement, flow cytometry | inhibition of aptamer binding, % at 10 µM;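 active means inhibition of aptamer binding above 40%, about triple the noise seen with nonglowing compounds, on plates passing quality control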;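 further: negative values mostly come from compounds that fluoresce themselves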
FAM quench CP2 = quenches fluorescent RNA aptamer, GRK2 hit artifact | shares compounds with GRK2 aptamer HTS | carboxyfluorescein RNA aptamer beads, flow cytometry quenching; hits give low values | fluorescence response vs DMSO, % at 10 µM | 360 tested, under 10 active;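 active means response vs DMSO under 50%, meaning signal dropped by over half, treated as fluorescence quencher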;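 further: labelled aptamer on streptavidin beads without GRK2 as a quench counter-screen; 100% = bead fluorescence of DMSO wells and lower means quenching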
* = called active by the depositor; nt = no result shown. This is a sample that favours compounds with a hit; in the whole collection about 1.9% have one here. Unless noted, how the calls were made is not given here.

SMILES	PERK inhibitor	eIF4H FP inh	PABP FP inh	GRK2 aptamer HTS	PABP1 MLLE inh	others
COc1ccc(OC)c(NP2(=O)OCC(C)([N+](=O)[O-])CO2)c1 (stereo not drawn)	nt	nt	nt	nt	7
Cc1ccc([N+](=O)[O-])cc1NC(=S)NC(=O)c1ccco1	1	-1	0	1	14
O=C(Cc1ccc(Br)cc1)OCC(=O)N1CCOCC1	nt	nt	nt	0	7
CC(CNc1nc2ccccc2n2cnnc12)c1ccccc1 (stereo not drawn)	nt	-10	-2	42*	-9	GRK2 CP1=-3;Aptamer quench SP=103
O=C(CNC(=O)c1cccc(Cl)c1)NCCCSc1ccccc1	nt	nt	nt	0	17
COc1ccc(NC(=O)C2CCCN2S(=O)(=O)c2ccc3c(c2)CC(C)N3C(C)=O)cc1OC (stereo not drawn)	nt	2	6	9	-6
C/C=C(\C)C(=O)NCCN1C2=NC[C@@H](C)N2C[C@H]1Cc1ccc(O)cc1	0	1	-3	68*	19	GRK2 CP1=-3;Aptamer quench SP=99
O=C(c1ccco1)N(CCCN1CCOCC1)c1nc(-c2ccc(Cl)cc2)cs1	-2	0	5	2	-22	GRK2 CP1=1;Aptamer quench SP=103
CCOC(=O)C1=CC[C@H]2c3c(c4ccccc4n3C)C(=O)C1N2C(=O)OC(C)(C)C	nt	nt	nt	0	6
COc1cccc(C2c3[nH]c4ccccc4c3CCN2C(=O)c2ccccc2F)c1OC (stereo not drawn)	nt	-8	6	50*	4	GRK2 CP1=2;Aptamer quench SP=98
